Results filed as inconclusive are left out. Calls of active or inactive are those of the source. Unless noted, calls come from the whole dose curve. Peptide text beside a SMILES is read from it.
Key:
[1] = qHTS for Inhibitors of the Functional Ribonucleoprotein Complex (vRNP) of Lassa (LASV) Arenavirus: LASV Primary Screen - GLuc reporter signal (AID 1347082; calls by dose curve; tested in HEK293 reporter line; note: nearly all actives have a fitted effect of over 60% in size); conditions: LASV minigenome vRNP, Gaussia luciferase reporter; series mostly up to 57.5 µM
[2] = qHTS for Inhibitors of the Functional Ribonucleoprotein Complex (vRNP) of Lassa (LASV) Arenavirus: Viability assay - alamar blue signal for LASV Primary Screen (AID 1347083; calls by dose curve; tested in HEK293 reporter line; note: nearly all actives have a fitted effect of over 80% in size); conditions: cell viability, alamar blue fluorescence (LASV minigenome counter-screen); series mostly up to 57.5 µM
[3] = qHTS for Inhibitors of the Functional Ribonucleoprotein Complex (vRNP) of Lymphocytic Choriomeningitis Arenaviruses (LCMV): Viability assay - alamar blue signal for LCMV Primary Screen (AID 1347085; calls by dose curve; tested in HEK293 reporter line; note: nearly all actives have a fitted effect of over 80% in size); conditions: alamar blue viability counter-screen, LCMV vRNP screen cells; series mostly up to 57.5 µM
[4] = target: Nucleoprotein (Lymphocytic choriomeningitis virus (strain Armstrong)) (UniProt P09992); experiment: qHTS for Inhibitors of the Functional Ribonucleoprotein Complex (vRNP) of Lymphocytic Choriomeningitis Arenaviruses (LCMV): LCMV Primary Screen - GLuc reporter signal (AID 1347086); conditions: LCMV minigenome vRNP cell assay, Gaussia luciferase reporter; series mostly up to 57.5 µM; note: nearly all actives have a fitted effect of over 70% in size
Chain of Nucleoprotein (Lymphocytic choriomeningitis virus (strain Armstrong)) (P09992 whole entry, looked up): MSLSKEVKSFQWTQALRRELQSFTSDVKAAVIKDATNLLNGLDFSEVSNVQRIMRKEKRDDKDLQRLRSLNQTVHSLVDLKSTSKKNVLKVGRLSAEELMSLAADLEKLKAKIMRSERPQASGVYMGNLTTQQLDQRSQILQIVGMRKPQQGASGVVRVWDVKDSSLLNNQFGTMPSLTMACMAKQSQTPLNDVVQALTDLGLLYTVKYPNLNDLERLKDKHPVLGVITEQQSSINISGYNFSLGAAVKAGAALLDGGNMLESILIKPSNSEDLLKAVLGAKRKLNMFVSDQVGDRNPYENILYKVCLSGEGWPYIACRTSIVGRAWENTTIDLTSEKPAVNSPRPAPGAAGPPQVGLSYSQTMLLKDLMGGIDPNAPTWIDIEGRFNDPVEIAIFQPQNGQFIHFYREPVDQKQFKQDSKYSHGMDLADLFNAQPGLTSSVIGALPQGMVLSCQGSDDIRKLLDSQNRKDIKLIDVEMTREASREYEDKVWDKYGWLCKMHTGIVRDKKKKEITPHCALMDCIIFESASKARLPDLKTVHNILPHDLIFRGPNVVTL

Measured: Potency

CCOC(=O)C(=O)CCc1ccccc1
inactive: [1] | [2] | [3] | [4]

CC(CC1c2ccccc2CCc2ccccc21)CN(C)C (configuration not stated)
inactive: [1] | [2] | [3] | [4]

O=C(O)CCc1nc(-c2ccccc2)c(-c2ccccc2)o1
inactive: [1] | [2] | [3] | [4]

O=C(c1ccc(F)cc1)C1CCN(CCn2c(=O)[nH]c3ccccc3c2=O)CC1
inactive: [1] | [2] | [3] | [4]

N=C(N)c1ccc2cc(OC(=O)c3ccc(N=C(N)N)cc3)ccc2c1
inactive: [1] | [2] | [3] | [4]

COc1ccc(-n2nc(CCC(=O)N(C)O)cc2-c2ccc(Cl)cc2)cc1
inactive: [1] | [2] | [3] | [4]

CCc1cc2cc(OC)c(OC)cc2c(Cc2ccccc2)n1
inactive: [1] | [2] | [3] | [4]

O=C(O)c1cccnc1Nc1cccc(C(F)(F)F)c1
inactive: [1] | [2] | [3] | [4]

CCOc1ccccc1C(N)=O
inactive: [1] | [2] | [3] | [4]

c1ccc(OCc2ccc(CCCN3CCOCC3)cc2)cc1
inactive: [1] | [2] | [3] | [4]

O=C1Cc2cc(Cl)ccc2N1
inactive: [1] | [2] | [3] | [4]

O=C(O)COC(=O)Cc1ccccc1Nc1c(Cl)cccc1Cl
inactive: [1] | [2] | [3] | [4]

C/C(=N/NC(=O)c1ccncc1)C(=O)O
inactive: [1] | [2] | [3] | [4]

OC[C@@H](O)[C@@H](O)[C@H](O)[C@H](O)CO
inactive: [1] | [2] | [3] | [4]

O=C(O)Cc1ccc(CCNS(=O)(=O)c2ccc(Cl)cc2)cc1
inactive: [1] | [2] | [3] | [4]

CCCCCCCCCCCCOS(=O)(=O)O
inactive: [1] | [2] | [3] | [4]

CN1CCC(=C2c3ccccc3CCc3sccc32)CC1
inactive: [1] | [2] | [3] | [4]

Cc1ccc(O)c(-n2nc3ccccc3n2)c1
inactive: [1] | [2] | [3] | [4]

CC1(C)S[C@@H]2[C@H](N=CN3CCCCCC3)C(=O)N2[C@H]1C(=O)O
inactive: [1] | [2] | [3] | [4]

Cc1cc(O)c(C(C)C)cc1Cl
inactive: [1] | [2] | [3] | [4]

CO/N=C(/C(=O)N[C@@H]1C(=O)N2C(C(=O)O)=C(Cn3nnc(C)n3)CS[C@H]12)c1csc(N)n1
inactive: [1] | [2] | [3] | [4]

O=C1Nc2cc(Cl)ccc2Oc2ccccc21
inactive: [1] | [2] | [3] | [4]

O=C(OCC(COC(=O)c1cccnc1)(COC(=O)c1cccnc1)COC(=O)c1cccnc1)c1cccnc1
inactive: [1] | [2] | [3] | [4]

NS(=O)(=O)c1cc2c(cc1Cl)NC(CSCc1ccccc1)=NS2(=O)=O
inactive: [1] | [2] | [3] | [4]

OC1C(O)C(O)C(O)C(O)C1O (configuration not stated)
inactive: [1] | [2] | [3] | [4]

COc1ccc2nc(NC(=O)Nc3ccccc3)sc2c1
inactive: [1] | [2] | [3] | [4]

CCCc1cc(C(N)=S)ccn1
inactive: [1] | [2] | [3] | [4]

CCOC(=O)NNc1nncc2ccccc12
inactive: [1] | [2] | [3] | [4]

NC[C@H]1O[C@H](O[C@H]2[C@H](O)[C@@H](O[C@H]3O[C@H](CO)[C@@H](O)[C@H](N)[C@H]3O)[C@H](N)C[C@@H]2N)[C@H](N)[C@@H](O)[C@@H]1O
inactive: [1] | [2] | [3] | [4]

C[C@H](CCC(=O)O)[C@H]1CC[C@H]2[C@@H]3C(=O)C[C@@H]4CC(=O)CC[C@]4(C)[C@H]3CC(=O)[C@]12C
inactive: [1] | [2] | [3] | [4]

CSc1ccc2c(c1)C(N1CCN(C)CC1)Cc1ccccc1S2 (configuration not stated)
inactive: [1] | [2] | [3] | [4]

CCC(=O)O[C@]1(C(=O)COC)[C@@H](C)C[C@H]2[C@@H]3CCC4=CC(=O)C=C[C@]4(C)C3(F)[C@@H](O)C[C@@]21C (some centres not stated)
inactive: [1] | [2] | [3] | [4]

O=C(OCc1ccccc1)c1ccc(O)cc1
inactive: [1] | [2] | [3] | [4]

CC(C)(C)C(=O)C(Oc1ccc(Cl)cc1)n1ccnc1 (configuration not stated)
inactive: [1] | [2] | [3] | [4]

O=C(CCCCCCCCC#CI)Oc1ccccc1
inactive: [1] | [2] | [3] | [4]

COc1cc2[nH]c(=O)[nH]c(=O)c2cc1OC
inactive: [1] | [2] | [3] | [4]

CCN(CC)CCCN(c1ccccc1)C1Cc2ccccc2C1
inactive: [1] | [2] | [3] | [4]

CC1(C)[C@H](C(=O)O)N2C(=O)C[C@H]2S1(=O)=O
inactive: [1] | [2] | [3] | [4]

CN(C)CCCO[C@@H]1[C@H]2OC(C)(C)O[C@H]2O[C@@H]1C(O)CO (some centres not stated)
inactive: [1] | [2] | [3] | [4]

CCOc1ccc(C(=O)OCCN(CC)CC)cc1
inactive: [1] | [2] | [3] | [4]

C=C1c2cccc(O)c2C(O)=C2C(=O)[C@]3(O)C(O)=C(C(N)=O)C(=O)[C@@H](N(C)C)[C@@H]3[C@@H](O)[C@H]12
inactive: [1] | [2] | [3] | [4]

O=C1O[C@H]([C@@H](O)CO)C(O)=C1O
inactive: [1] | [2] | [3] | [4]

Nc1c(NC/C=C\COc2cc(CN3CCCCC3)ccn2)c(=O)c1=O
inactive: [1] | [2] | [3] | [4]

CC(=O)Oc1ccc2c(c1)CC[C@@H]1[C@@H]2CC[C@]2(C)[C@@H](O)CC[C@@H]12
inactive: [1] | [2] | [3] | [4]

Brc1c(NC2=NCCN2)ccc2nccnc12
inactive: [1] | [2] | [3] | [4]

CC(C)NCCCC1(C(N)=O)c2ccccc2-c2ccccc21
inactive: [1] | [2] | [3] | [4]

NC(N)=NCCC[C@H](N)C(=O)O
inactive: [1] | [2] | [3] | [4]

CC(=O)N[C@@H](CO)C(=O)N[C@@H](CC(=O)O)C(=O)N[C@@H](CCCCN)C(=O)N1CCC[C@H]1C(=O)O (Ac-SDKP-OH)
inactive: [1] | [2] | [3] | [4]

O=C(O)/C=C/c1ccc(Cn2ccnc2)cc1
inactive: [1] | [2] | [3] | [4]

CN1CCN(c2cc3c(nn2)Oc2ccccc2N3C)CC1
inactive: [1] | [2] | [3] | [4]

CCn1cc(C(=O)O)c(=O)c2cc(F)c(N3CCNCC3)nc21
inactive: [1] | [2] | [3] | [4]

C[C@H]1NCc2cc(-c3ccc4c(=O)c(C(=O)O)cn(C5CC5)c4c3OC(F)F)ccc21
inactive: [1] | [2] | [3] | [4]

O=C(O)C(=O)Nc1cccc(-c2nn[nH]n2)c1
inactive: [1] | [2] | [3] | [4]

Nc1ccc(S(=O)(=O)Nc2nccs2)cc1
inactive: [1] | [2] | [3] | [4]

CCCc1ncc(C[n+]2ccccc2C)c(N)n1
inactive: [1] | [2] | [3] | [4]

O=c1[nH]c(=O)c2ccccc2o1
inactive: [1] | [2] | [3] | [4]

CC(NC(CCc1ccccc1)C(=O)O)C(=O)N1C(=O)N(C)CC1C(=O)O (configuration not stated)
inactive: [1] | [2] | [3] | [4]

Cc1cn([C@H]2C[C@H](F)[C@@H](CO)O2)c(=O)[nH]c1=O
inactive: [1] | [2] | [3] | [4]

O=c1cc(CO)occ1O
inactive: [1] | [2] | [3] | [4]

C[C@H](N)[C@H](O)c1cccc(O)c1
inactive: [1] | [2] | [3] | [4]

CCCC(=O)OC[C@@H](OC(=O)CCC)[C@@H](OC(=O)CCC)[C@H](Cn1c2nc(=O)[nH]c(=O)c-2nc2cc(C)c(C)cc21)OC(=O)CCC
inactive: [1] | [2] | [3] | [4]

Cc1c(C)c2c(c(C)c1OC(=O)CCC(=O)OCCO)CC[C@@](C)(CCC[C@H](C)CCC[C@H](C)CCCC(C)C)O2
inactive: [1] | [2] | [3] | [4]

c1ccc(C(O[C@H]2CCCN(CCc3ccc4c(c3)OCO4)C2)c2ccccc2)cc1
inactive: [1] | [2] | [3] | [4]

Oc1ccc(/C=C/c2cc(O)cc(O)c2)cc1
inactive: [1] | [2] | [3] | [4]

CCN(CC)CCNC(=O)c1cc(Br)c(N)cc1OC
inactive: [1] | [2] | [3] | [4]

COC(=O)C1=C(C)NC(C)=C(C(=O)OCCN2CCN(C(c3ccccc3)c3ccccc3)CC2)C1c1cccc([N+](=O)[O-])c1 (configuration not stated)
inactive: [1] | [2] | [3] | [4]

CN1CCN(c2c(F)cc3c(=O)c(C(=O)O)cn(CCF)c3c2F)CC1
inactive: [1] | [2] | [3] | [4]

O=C(O)CCC(=O)Nc1ccc(S(=O)(=O)Nc2nccs2)cc1
inactive: [1] | [2] | [3] | [4]
